An excerpt weighted towards active compounds, which were near 8.1% of everything screened.
KB-V1 cytotox: kills drug-selected multidrug resistant KB-V1 cells. KB-V1 MDR cells viability, CellTiter-Glo, 72 h. Potency, µM (titrated, usually from 46.1 µM), most hits filed as cytotoxic. 400,000 compounds, 3.4% hits. AID 1347076; also: % is scaled to controls: 0 for no effect and ±100 for the full control effect; nearly all actives have a fitted effect of over 60% in size
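In this primary screen, KB-V1 cells overexpressing P-gp are incubated with library compounds (lowest to highest concentration) for 72 h at 37 degrees C before a luminescent ATP viability read.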
MCF10A rereplic: DNA re-replication induction in MCF 10a cells; 350,000 compounds, 2.9% hits; Potency, µM (highest dose often 46.1 µM), for the others: at the top dose activity, positive = re-replication, hits mostly activators; MCF 10A DNA re-replication, Hoechst nuclear intensity, 48 h; also: % of control where 0% means no effect; nearly all actives have a fitted effect of over 50% in size
ELG1 DNA repair: inhibitors of ELG1-dependent DNA repair in HEK293T cells | HEK293T ELG1-luciferase reporter, luminescence, 16 h; DNA damage induced by 5-fluorouridine | Potency, µM (titrated, usually from 46.1 µM), for the others: top-dose activity change, negative = inhibition, actives largely listed as inhibitors | 330,000 compounds, 2.3% hits; also: % is scaled to controls: 0 for no effect and ±100 for the full control effect; nearly all actives have a fitted effect of over 55% in size
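Luminescence from the luciferase reporter, measured 30 min after ONE-Glo reagent at room temperature, was the read-out. Beforehand, 2,000 cells per well were exposed for 16 hr at 37 °C to 5-fluorouridine together with compound or vehicle.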
SW480 rerep: induces DNA re-replication in SW480 colon adenocarcinoma cells | 340,000 compounds, 1.8% hits | SW480 DNA re-replication, Hoechst DNA content imaging, 48 h | Potency, µM (top dose mostly 46.1 µM), for the others: at the top dose re-replication activation, usual class: activators; also: % of control where 0% means no effect; nearly all actives have a fitted effect of over 55% in size
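250 cells/well; 23 nL cpd via pin tool; 48 hr, 37 C, 5% CO2; Hoechst 40 min; imager read of total nuclear intensity, ex 405/em 500-530 nm.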
KB-3-1 cytotox: kills parental KB-3-1 adenocarcinoma cells | KB-3-1 viability, CellTiter-Glo ATP luminescence, 72 h | Potency, µM (highest dose often 46.1 µM), hits mostly cytotoxic | 400,000 compounds, 1.4% hits; also: % is scaled to controls: 0 for no effect and ±100 for the full control effect; nearly all actives have a fitted effect of over 60% in size
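Here the drug-naive KB-3-1 line serves as comparator for MDR sub-line selectivity; cells received compound titrations, 72 h at 37 °C, then CellTiter-Glo readout.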
The depositor's hits bear a star; i = inactive; ? = inconclusive; . = no result given; [ ] = remark or other dose. Calls follow the shape of the dose curve; as a rule, active = well fitted curve in the direction sought with a large enough effect; inconclusive = small, poorly fitted or top-dose-only effect, or another doubt; inactive = no such curve, though single readings can be large; an effect the other way counts as inactive or inconclusive. Potency is read from the fitted curve at half-maximal effect.

SMILES	KB-V1 cytotox	MCF10A rereplic	ELG1 DNA repair	SW480 rerep	KB-3-1 cytotox
CCN(CC(=O)Nc1ccccc1C(F)(F)F)C(=O)c1cc(-c2ccccc2)nn1-c1ccccc1	i	10.3µM*	-7.8%	-10.4%	i
O=S(=O)(Nc1ccc2c(c1)OCCO2)c1cccc2cccnc12	16.4µM*	-4.5%	13.2%	-8.4%	i
O=c1oc2ccccc2cc1-c1csc(Nc2nc3ccc(F)cc3s2)n1	.	1.8%	?	-1.1%	.
Cc1nc(-c2ccccc2)ccc1C(=O)O	i	?	7.5%	4.9%[1.84 µM]	i
CC(C)(C)C(=O)COC(=O)C1=NN(c2ccccc2)C(=O)CC1	i	-7.2%	13.3%	1.8%	i
COc1cccc(NC(=O)CN(C)C(=O)c2cccc(S(=O)(=O)Nc3ccccc3OC)c2)c1	i	-4.3%	5.7%	-2.8%	i
O=C(Nc1ccc(Cl)cc1)c1cc(S(=O)(=O)N2CCOCC2)cs1	9.2µM*	28.1%	14.6µM*	-1.1%	?
Cc1cc2cc(C(c3nnnn3CC3CCCO3)N3CCCc4ccccc43)c(=O)[nH]c2cc1C (stereo not given)	20.6µM*	?	9.0%	?	?
CCN1CCN(c2csc3ccc(C)cc3c2=O)CC1	?	.	.	.	i
O=C(Cn1nc(CNc2ccc(Br)cc2)[n+]2c1CCCCC2)c1ccc([N+](=O)[O-])cc1	i	6.7%	-1.1%	-6.8%	13µM*
O=[N+]([O-])c1ccc(N/N=C/c2cccc(O)c2)cc1	i	18.4µM*	?	?	i
Cc1ccc2nsnc2c1NC(=O)c1ccc([N+](=O)[O-])cc1	?	-12.3%	16.4µM*	3.0%	i
COc1cc(NS(C)(=O)=O)ccc1Nc1c2ccccc2nc2ccccc12	18.4µM*	?	?	0.15µM*	?
COc1ccc(CC(=O)Nc2ccccc2C(F)(F)F)cc1S(=O)(=O)N1CCOCC1	i	.	.	.	i
COc1ccc(N2CCN(CCC(=O)c3ccc4ccccc4c3)CC2)cc1	?	10.3µM*	0.0%	?	i
O=C(NCCc1ccc([N+](=O)[O-])cc1)c1ccccc1	i	-5.4%	?	-9.6%	i
Clc1ccc(CNc2ccc(CNc3ncn[nH]3)cc2)cc1	18.4µM*	11.1%	10.1%	2.6%	?
CCOC(=O)c1cc(C#N)c(N2CCN(C(=O)c3ccccc3)CC2)nc1C(F)(F)F	20.6µM*	-7.0%	?	14.6µM*	i
CCC(=NNC(=O)c1ccc2c(c1)nc(C)n2CC)c1cc(F)ccc1O	2.31µM*	10.5%	?	?	?
CCOc1ccc(NC(=O)CN(C)C(=O)c2ccccc2OCCOc2ccccc2)cc1OCC	2.31µM*	10.4%	11.6µM*	0.0%	i
NC(=O)Cc1nc(-c2ccc([N+](=O)[O-])cc2)cs1	i	-8.2%	18.3µM*	8.7%	i
CN1CCN(C(=O)c2cc3cc(Cl)ccc3[nH]2)CC1	i	3.1%	15.1%	3.4%	i
CC(=O)Nc1ccc(NC(=O)c2ccc(NS(=O)(=O)c3cc(C(C)(C)C)cc(C)c3C)cc2)cc1	i	18.4µM*	0.3%	1.1%	i
O=c1c2ccccc2nc(/C=C/c2cccnc2)n1CCc1ccccc1	?	29.1µM*	?	-21.4%	i
FC(F)(F)c1nc(N2CCCC2)ncc1-c1nnnn1-c1ccccc1	2.91µM*	16.1%	-17.0%	10.4%	?
SMILES	KB-V1 cytotox	MCF10A rereplic	ELG1 DNA repair	SW480 rerep	KB-3-1 cytotox
COc1cccc(CNc2nc3cc(-c4ccccc4)sc3c(=O)n2C)c1	2.31µM*	.	.	.	7.31µM*
O=C(CCNS(=O)(=O)c1ccc2ccccc2c1)NCCOc1ccccc1	i	7.3%	-22.7%	1.7%	i
N#CCC(=O)Nc1ncc(Cc2ccccc2Cl)s1	i	14.6µM*	-2.5%	?	i
O=C(N1CCN(c2ccccc2F)CC1)C12CC3CC(CC(C3)C1)C2	18.4µM*	?	25.7%	10.7%	i
CC(=O)NS(=O)(=O)c1ccc(NC(=O)c2ccc3c(c2)NC(=O)CS3)cc1	i	-13.0%	11.5%	-8.7%	?
COc1ccc(N2C(=O)CSC2c2cccs2)cc1 (stereo not given)	?	?	2.4%	18.4µM*	i
COc1ccc(OC)c(CCNC(=O)c2ccc3c(c2)N(Cc2ccc(C)cc2)CCS3)c1	i	.	.	.	i
COC(=O)c1c(NC(=O)Cc2ccccc2)sc2c1C(C(=O)OC)CC2 (stereo not given)	i	19.3%	?	-11.0%	i
O=C(NCCc1ccc(Cl)cc1)c1ccc(CS(=O)(=O)Cc2ccccc2F)o1	?	.	.	.	i
CN(C)c1ccc(NC(=O)CSc2nnc(-c3cccs3)n2Cc2ccco2)cc1	7.31µM*	26.9%	?	2.6%	?
O=C(Cn1c(=O)n(-c2ccccc2Cl)c(=O)c2sc3ccccc3c21)N1CCCC1	i	.	.	.	i
CCOC(=O)c1cnc2cc(F)c(F)cc2c1N1CCN(C)CC1	.	.	-18.1%	.	.
OCc1c[nH]c2ccccc12	i	?	16.2%	-0.1%	i
CNNC(=S)Nc1cccc(C(F)(F)F)c1	i	-6.5%	3.9%	1.6%	i
O=C(Nc1ccc(Cc2ccncc2)cc1)c1ccc(Cl)c([N+](=O)[O-])c1	?	?	?	-4.3%	?
COc1ccc(-c2nc3ccc(Cl)cn3c2NC2CCCCC2)cc1SC1CCCCC1	i	16.4µM*	19.3%	-0.7%	?
COc1ccc(C2CC(=O)N(CC(=O)NCC3CCCO3)c3ccccc3S2)cc1OC (stereo not given)	i	-3.2%	1.1%	-6.4%	i
Cn1c(=S)[nH]c2cc(C(=O)N3CCN(Cc4cccs4)CC3)ccc2c1=O	i	.	.	.	?
Cc1cc(SCC(=O)N/N=C/c2ccccc2C(=O)O)c(C)cc1Br	?	12.7%	5.1%	-1.2%	i
CC1=C(C(=O)OCc2ccccc2)C(c2cccc([N+](=O)[O-])c2)NC(=O)N1C (stereo not given)	?	0.82µM*	?	-59.2%	i
Cc1cccc(NC(=O)C2(c3cccs3)CCOCC2)c1	i	-4.8%	-0.1%	0.4%	i
Cc1ccc(NC(=O)Cn2nnc(-c3ccccc3NC(=O)c3cccs3)n2)cc1	1.3µM*	6.51µM*	?	3.66µM*	1.03µM*
COc1ccc(Cc2[nH]n3c(=O)cc(C(C)C)nc3c2-c2ccccc2)cc1	i	2.59µM*	8.2µM*	10.3µM*	10.3µM*
CCOC(=O)c1c(C)[nH]c(C)c1S(=O)(=O)N1CCCC(C(=O)N2CCN(c3cccc(C)c3C)CC2)C1 (stereo not given)	i	.	.	.	i
O=C(NCc1ccccc1)Nc1cccn(Cc2ccccc2F)c1=O	10.3µM*	6.7%	9.5%	10.2%	i
